# Laboratory results: the supplement of paper PMC3414501
# Structures can show the parent of a compound that is named as a salt.
# How the values were obtained:
# [1] = test system: S. cerevisiae AD1-9 (efflux-pump deficient), vegetative growth in YPD; assay: growth sensitivity score (doubling time z-score vs DMSO controls); higher = slower growth, strongly negative scores also mark growth inhibition (complete suppression), active = hit call of the paper
# In short: (§1)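 Optical density of Saccharomyces cerevisiae cultures in microtiter plates was followed every 15 min for 24 hours after seeding at an OD600 of 0.065. Eight solvent-only wells were run per experiment. Growth sensitivity scores were found by subtracting the solvent-only mean from the compound mean and dividing by the solvent-only standard deviation.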
# [2] = test system: S. cerevisiae BY4741 (wild-type), vegetative growth in YPD; assay: as above
# In short: as §1
# [3] = test system: S. cerevisiae SK1 pCDA2-eGFP (USY613), sporulating; assay: CDA2-GFP sporulation assay sensitivity score (z-score vs DMSO controls); higher = stronger inhibition of sporulation, active = hit call of the paper;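 note: active if sensitivity score above 5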
Compound,growth sensitivity score [1],growth sensitivity score [2],CDA2-GFP sporulation assay sensitivity score [3]
"CC[C@@]1(O)C(=O)OCc2c1cc1n(c2=O)Cc2cc3c(CN(C)C)c(O)ccc3nc2-1 [Topotecan hydrochloride] (stock concentration (mM, diluted 1:100): 9.2)",4.71 (active),-1.34 (inactive),
"CN(C)[C@@H]1C(O)=C(C(=O)NCN2CCCC2)C(=O)[C@@]2(O)C(O)=C3C(=O)c4c(O)cccc4[C@@](C)(O)[C@H]3C[C@@H]12 [Rolitetracycline] (stock concentration (mM, diluted 1:100): 10)",-1.77 (inactive),-1.17 (inactive),
"COc1ccc(CCN(C)CCCC(C#N)(c2ccc(OC)c(OC)c2)C(C)C)cc1OC (configuration not stated) (stock concentration (mM, diluted 1:100): 10)",,0.01 (inactive),2.38 (inactive)
"CN(C)CCCC1(c2ccc(F)cc2)OCc2cc(C#N)ccc21 (configuration not stated) [Citalopram hydrobromide] (stock concentration (mM, diluted 1:100): 7.9)",0.63 (inactive),-0.04 (inactive),-1.83 (inactive)
"C#C[C@]1(O)CC[C@H]2[C@@H]3CCc4cc(OC)ccc4[C@H]3CC[C@@]21C [Mestranol] (stock concentration (mM, diluted 1:100): 10)",3.53 (active),0.8 (inactive),4.85 (inactive)
"CN(C)CCc1c[nH]c2ccc(C[C@H]3COC(=O)N3)cc12 [Zolmitriptan] (stock concentration (mM, diluted 1:100): 10)",-1.29 (inactive),-0.77 (inactive),-0.81 (inactive)
"CC(=O)Nc1ccc(CC(=O)O)cc1 [Actarit] (stock concentration (mM, diluted 1:100): 10)",0.98 (inactive),-2 (inactive),0.84 (inactive)
"CC(Oc1c(Cl)cccc1Cl)C1=NCCN1 (configuration not stated) [Lofexidine hydrochloride] (stock concentration (mM, diluted 1:100): 10)",-0.79 (inactive),0.09 (inactive),7.06 (inactive)
"CC(C)NCC(O)COc1ccc(CCOCC2CC2)cc1 (configuration not stated) [Betaxolol hydrochloride] (stock concentration (mM, diluted 1:100): 10)",-0.35 (inactive),0.42 (inactive),7.8 (active)
"CCOC(=O)C1=C(COCCN)NC(C)=C(C(=O)OC)C1c1ccccc1Cl (configuration not stated) [Amlodipine base] (stock concentration (mM, diluted 1:100): 13.9)",,14.2 (active),5.4 (active)
"CCc1nn(CCCN2CCN(c3cccc(Cl)c3)CC2)c(=O)n1CCOc1ccccc1 [Nefazodone] (stock concentration (mM, diluted 1:100): 9.3)",,9.68 (active),5.84 (active)
"CCOC(=O)C1=C(C)NC(C)=C(C(=O)OCC)C1c1ccccc1/C=C/C(=O)OC(C)(C)C [Lacidipine] (stock concentration (mM, diluted 1:100): 10)",10.2 (active),-1.71 (inactive),6.44 (inactive)
"CC(C)Oc1ccc2c(=O)c(-c3ccccc3)coc2c1 [Ipriflavone] (stock concentration (mM, diluted 1:100): 10)",3.44 (active),-0.15 (inactive),-1.58 (inactive)
"CCc1c2c(nc3ccc(OC(=O)N4CCC(N5CCCCC5)CC4)cc13)-c1cc3c(c(=O)n1C2)COC(=O)[C@]3(O)CC [Irinotecan hydrochloride] (stock concentration (mM, diluted 1:100): 8.7)",2.14 (active),-1.27 (inactive),
"COc1c(N2C[C@@H]3CCCN[C@@H]3C2)c(F)cc2c(=O)c(C(=O)O)cn(C3CC3)c12 [Moxifloxacin hydrochloride] (stock concentration (mM, diluted 1:100): 9.2)",22.4 (active),0.08 (inactive),2.59 (inactive)
"Nc1nc(Cl)nc2c1ncn2[C@H]1C[C@H](O)[C@@H](CO)O1 [2-Chloro-2-Deoxyadenosine] (stock concentration (mM, diluted 1:100): 10)",-1.81 (inactive),-0.67 (inactive),1.98 (inactive)
"CCOc1cc(CC(=O)N[C@@H](CC(C)C)c2ccccc2N2CCCCC2)ccc1C(=O)O [Repaglinide] (stock concentration (mM, diluted 1:100): 10)",,2.53 (active),2 (inactive)
"O=C(O)CCc1nc(-c2ccccc2)c(-c2ccccc2)o1 [Oxaprozin] (stock concentration (mM, diluted 1:100): 10)",5.72 (active),0.61 (inactive),-0.84 (inactive)
"Cc1[nH]c(=O)c(C#N)cc1-c1ccncc1 [Milrinone] (stock concentration (mM, diluted 1:100): 10.1)",-2.83,-0.97 (inactive),-1.34 (inactive)
"Cc1c(OCC(F)(F)F)ccnc1C[S+]([O-])c1nc2ccccc2[nH]1 (configuration not stated) [Lansoprazole] (stock concentration (mM, diluted 1:100): 10.1)",2.67 (active),1.37 (inactive),14.2 (inactive)
"C[C@@H](O)[C@H]1C(=O)N2C(C(=O)O)=C(S[C@@H]3CN[C@H](C(=O)N(C)C)C3)[C@H](C)[C@H]12 [Meropenem] (stock concentration (mM, diluted 1:100): 11.4)",0.68 (inactive),-1.19 (inactive),-2.33 (inactive)
"O=C(O)C[C@H](O)C[C@H](O)/C=C/c1c(C2CC2)nc2ccccc2c1-c1ccc(F)cc1 [Livalo] (stock concentration (mM, diluted 1:100): 5)",32.2 (active),15.7 (active),0.3 (inactive)
"CN(C)CC[C@@H](c1ccc(Br)cc1)c1ccccn1 [Dexbrompheniramine maleate] (stock concentration (mM, diluted 1:100): 7.3)",-0.16 (inactive),-1.48 (inactive),-1.63 (inactive)
"C[C@H]1O[C@H](O[C@H]2[C@H](O)[C@@H](O)[C@@H](O[C@H]3[C@H](O)[C@@H](O)C(O)O[C@@H]3CO)O[C@@H]2CO)[C@H](O)[C@@H](O)[C@@H]1N[C@H]1C=C(CO)[C@@H](O)[C@H](O)[C@H]1O (some centres not stated) [Acarbose] (stock concentration (mM, diluted 1:100): 10)",-2.1,-1.13 (inactive),0.28 (inactive)
"CC(=O)CCCCn1c(=O)c2c(ncn2C)n(C)c1=O [Pentoxifylline] (stock concentration (mM, diluted 1:100): 10)",-1.09 (inactive),-0.51 (inactive),0.09 (inactive)
"COc1ccc(CN2CCN(C(c3ccc(F)cc3)c3ccc(F)cc3)CC2)c(OC)c1OC [Lomerizine dihydrochloride] (stock concentration (mM, diluted 1:100): 8.7)",,2.29 (active),13.1 (active)
"Nc1nnc(-c2cccc(Cl)c2Cl)c(N)n1 [Lamotrigine] (stock concentration (mM, diluted 1:100): 10.3)",,-1.57 (inactive),0.64 (inactive)
"C[C@@H]1C[C@H]2[C@@H]3C[C@H](F)C4=CC(=O)C(Cl)=C[C@]4(C)[C@@]3(F)[C@@H](O)C[C@]2(C)[C@@]1(O)C(=O)CO [Halometasone monohydrate] (stock concentration (mM, diluted 1:100): 10)",2.32 (active),-0.26 (inactive),0.27 (inactive)
"N[C@@H](C(=O)N[C@@H]1C(=O)N2C(C(=O)O)=C(Cl)CS[C@H]12)c1ccccc1 [Cefaclor] (stock concentration (mM, diluted 1:100): 10)",-1.29 (inactive),0.84 (inactive),
